# From PubChem BioAssay (NCATS)
# Inconclusive results are not listed. A call without a number means that no potency is given here. Activity calls are given as the source filed them. The call rests on the fitted dose curve; in most records, active means well fitted curve in the direction sought with a large enough effect; inconclusive means small, poorly fitted or top-dose-only effect, or another doubt; inactive means no such curve, though single readings can be large; an effect the other way counts as inactive or inconclusive.
# What was measured:
# [1] = NS1 protein of Zika virus - qHTS assay to identify small molecule inhibitors in human HEK 293 cells (AID 1347053); further: series mostly up to about 46 µM; nearly all actives have a fitted effect of over 55% in size
# In short: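 Read-out is a two-antibody TR-FRET for ZIKV NS1, normalized between uninfected cells and infected cells. Compound added 1 h before MR766 infection at MOI 0.5; human HEK 293 cells incubated 24 h, 37 C.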
# [2] = qHTS of pediatric cancer cell lines to identify multiple opportunities for drug repurposing: Primary screen for TC32 cells (AID 1347089); further: nearly all actives have a fitted effect of over 60% in size; further: potency means the concentration at half of the fitted maximal effect
# In short: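 Luminescent ATP read-out (CellTiter-Glo) of metabolically active TC32 cells after 48 h exposure. Concentration-response curves came from 11-point (MIPE, 0.78 nM–46 µM) or 8-point (NPC, 0.59 nM–46 µM) primary titrations; follow-up used 11 points.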
# [3] = qHTS of pediatric cancer cell lines to identify multiple opportunities for drug repurposing: Primary screen for DAOY cells (AID 1347090); further: nearly all actives have a fitted effect of over 55% in size; further: potency means the concentration at half of the fitted maximal effect
# In short: (§1)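 Viability measured as metabolically active cells via CellTiter-Glo luminescence following 48 hours of compound exposure, 11-point dilutions in confirmatory testing. 500-1,000 cells/well plated 5 hours before dosing; controls were DMSO and 2.3 µM bortezomib.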
# [4] = qHTS of pediatric cancer cell lines to identify multiple opportunities for drug repurposing: Primary screen for A673 cells (AID 1347092); further: nearly all actives have a fitted effect of over 45% in size; further: potency means the concentration at half of the fitted maximal effect
# In short: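 Cell viability of A673 measured by CellTiter-Glo ATP luminescence after 48 hours compound exposure. Dilution series spanned 0.78 nM to 46 µM (MIPE, 11-point) or 0.59 nM to 46 µM (NPC, 8-point); bortezomib 2.3 uM positive control.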
# [5] = qHTS of pediatric cancer cell lines to identify multiple opportunities for drug repurposing: Primary screen for BT-37 cells (AID 1347094); further: potency means the concentration at half of the fitted maximal effect
# In short: (§2)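 Readout: CellTiter-Glo luminescence, 48 h treatment. Controls DMSO (neutral) and bortezomib 2.3 µM final (positive). Potency and efficacy taken from primary-screen concentration-response curves.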
# [6] = qHTS of pediatric cancer cell lines to identify multiple opportunities for drug repurposing: Primary screen for NB-EBc1 cells (AID 1347095); further: potency means the concentration at half of the fitted maximal effect
# In short: as §2
# [7] = qHTS of pediatric cancer cell lines to identify multiple opportunities for drug repurposing: Primary screen for U-2 OS cells (AID 1347096); further: nearly all actives have a fitted effect of over 50% in size
# In short: (§3)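 Viability after 48 h compound treatment at 37C, 500-1,000 cells/well, read as ATP luminescence with CellTiter-Glo. Primary screens used 11-point (MIPE, 0.78 nM-46 µM) or 8-point (NPC, 0.59 nM-46 µM) final concentrations; follow-up screens used 11-point dilutions.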
# [8] = qHTS of pediatric cancer cell lines to identify multiple opportunities for drug repurposing: Primary screen for Saos-2 cells (AID 1347097); further: nearly all actives have a fitted effect of over 40% in size; further: potency means the concentration at half of the fitted maximal effect
# In short: as §2
# [9] = qHTS of pediatric cancer cell lines to identify multiple opportunities for drug repurposing: Primary screen for NB1643 cells (AID 1347099); further: nearly all actives have a fitted effect of over 50% in size; further: potency means the concentration at half of the fitted maximal effect
# In short: as §2
# [10] = qHTS of pediatric cancer cell lines to identify multiple opportunities for drug repurposing: Primary screen for LAN-5 cells (AID 1347100); further: potency means the concentration at half of the fitted maximal effect
# In short: as §3
# [11] = qHTS of pediatric cancer cell lines to identify multiple opportunities for drug repurposing: Primary screen for BT-12 cells (AID 1347101); further: nearly all actives have a fitted effect of over 25% in size; further: potency means the concentration at half of the fitted maximal effect
# In short: (§4)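 Cells (500-1,000/well) rested 5 h, then received compounds for 48 h; metabolically active cells were measured by CellTiter-Glo luminescence. Final concentrations spanned up to 46 µM (MIPE, 11-point) or 0.59 nM-46 µM (NPC, 8-point) in primary screens, 11-point in follow-ups.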
# [12] = qHTS of pediatric cancer cell lines to identify multiple opportunities for drug repurposing: Primary screen for SJ-GBM2 cells (AID 1347091)
# In short: as §1
# [13] = qHTS of pediatric cancer cell lines to identify multiple opportunities for drug repurposing: Primary screen for SK-N-MC cells (AID 1347093); further: potency means the concentration at half of the fitted maximal effect
# In short: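 Metabolically active cells were quantified by ATP-dependent luminescence (CellTiter-Glo, 15 min at room temperature) following 48 h treatment. Cells had been plated at 500-1,000 per well and settled for 5 h beforehand.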
# [14] = qHTS of pediatric cancer cell lines to identify multiple opportunities for drug repurposing: Primary screen for SK-N-SH cells (AID 1347098); further: nearly all actives have a fitted effect of over 65% in size; further: potency means the concentration at half of the fitted maximal effect
# In short: as §4
Structure (SMILES),Potency [1],Potency [2],Potency [3],Potency [4],Potency [5],Potency [6],Potency [7],Potency [8],Potency [9],Potency [10],Potency [11],Potency [12],Potency [13],Potency [14]
Nc1ccc(C(=O)NCC(=O)O)cc1,inactive,inactive,inactive,inactive,inactive,inactive,inactive,inactive,inactive,inactive,inactive,,,
CC(C)Nc1cccnc1N1CCN(C(=O)c2cc3cc(NS(C)(=O)=O)ccc3[nH]2)CC1,inactive,inactive,inactive,,inactive,inactive,,inactive,inactive,inactive,inactive,inactive,inactive,inactive
Cc1cn([C@H]2C[C@H](F)[C@@H](CO)O2)c(=O)[nH]c1=O,inactive,inactive,inactive,inactive,,,,inactive,inactive,inactive,inactive,,,inactive
OC(C#CCN1CCCC1)(c1ccccc1)c1ccccc1,inactive,inactive,inactive,inactive,inactive,inactive,inactive,inactive,inactive,inactive,inactive,,inactive,
C#C[C@]1(O)CC[C@H]2[C@@H]3CCc4cc(OC)ccc4[C@H]3CC[C@@]21C,inactive,inactive,inactive,inactive,inactive,inactive,inactive,inactive,inactive,inactive,inactive,,inactive,
CCCN(CCc1cccs1)[C@H]1CCc2c(O)cccc2C1,inactive,inactive,inactive,,,inactive,inactive,,inactive,inactive,inactive,inactive,inactive,inactive
Cc1cc2c(OCC(CNC(C)(C)C)OC(=O)c3ccccc3)cccc2[nH]1 (stereo unspecified),inactive,inactive,inactive,inactive,inactive,inactive,,inactive,inactive,inactive,inactive,,inactive,inactive
C[C@H]1O[C@@H](O[C@H]2CC[C@@]3(C)[C@H](CC[C@@H]4[C@@H]3C[C@@H](O)[C@]3(C)[C@@H](C5=CC(=O)OC5)CC[C@]43O)C2)C[C@H](O)[C@@H]1O[C@H]1C[C@H](O)[C@H](O[C@H]2C[C@H](O)[C@H](O[C@@H]3O[C@H](CO)[C@@H](O)[C@H](O)[C@H]3O)[C@@H](C)O2)[C@@H](C)O1,inactive,374 nM (active),266 nM (active),266 nM (active),123 nM (active),188 nM (active),,,668 nM (active),237 nM (active),309 nM (active),,168 nM (active),386 nM (active)
CCC1Nc2cc(Cl)c(S(N)(=O)=O)cc2S(=O)(=O)N1 (stereo unspecified),inactive,inactive,inactive,,inactive,inactive,inactive,,inactive,inactive,inactive,inactive,inactive,
Cc1c(-c2ccccc2)oc2c(C(=O)OCCN3CCCCC3)cccc2c1=O,inactive,inactive,inactive,inactive,inactive,inactive,inactive,inactive,inactive,inactive,,,inactive,inactive
O=S(c1cc(Cl)cc(Cl)c1O)c1cc(Cl)cc(Cl)c1O,inactive,inactive,inactive,inactive,inactive,,,16800 nM (active),inactive,inactive,,,,inactive
C[C@@H](O)[C@H]1C(=O)N2C(C(=O)O)=C(S[C@@H]3CN[C@H](CNS(N)(=O)=O)C3)[C@H](C)[C@H]12,inactive,inactive,inactive,,inactive,inactive,inactive,inactive,inactive,inactive,,inactive,,
CCCCN1C[C@H](O)[C@@H](O)[C@H](O)[C@H]1CO,inactive,inactive,inactive,inactive,inactive,inactive,inactive,,inactive,inactive,inactive,,inactive,inactive
OC1C(O)C(O)C(O)C(O)C1O (stereo unspecified),inactive,inactive,inactive,inactive,inactive,inactive,inactive,inactive,inactive,inactive,,,inactive,
CCC(CC)(CC(=O)Nc1cccc(/C=C/c2nc(C3CCC3)cs2)c1)C(=O)O,inactive,inactive,inactive,,inactive,inactive,inactive,inactive,inactive,inactive,,inactive,,inactive
Clc1cccc(C(c2ccc3nc[nH]c3c2)n2ccnc2)c1 (stereo unspecified),inactive,inactive,inactive,inactive,inactive,inactive,inactive,inactive,inactive,inactive,inactive,,inactive,inactive
Nc1nc(-c2ccccc2)c(Br)c(=O)[nH]1,inactive,inactive,inactive,,inactive,inactive,inactive,inactive,inactive,inactive,inactive,,inactive,
CC(=O)Nc1ncc([N+](=O)[O-])s1,inactive,inactive,inactive,inactive,inactive,inactive,inactive,inactive,inactive,,inactive,,inactive,
O=C(O)C(Cc1cc(I)c(O)c(I)c1)c1ccccc1 (stereo unspecified),inactive,inactive,inactive,,inactive,inactive,inactive,inactive,inactive,inactive,,inactive,,
